Earlier results, collected in PubChem BioAssay AID977611.
Out of some 3,900 compounds screened, about 3,900 (100%) were called active. No cut-off is given here; in the data, nearly all actives have Kd up to about 4200 µM. The set was probably picked from earlier hits. The list shows a part of the results. Numbered stars: 1 amine (or outer) side, 2 acyl side, 3 side chain; on linkers, the order of the positions; unused ones are H or OH. Starred links: 1 amine or outer side, 2 acyl side, 3 side chain; linkers in the order of their positions; H or OH if unused. Where a SMILES comes first, the peptide text is derived from it. Non-standard residues stand in square brackets, D forms with d. Square brackets hold non-standard residues; d marks the D form. Residues, ends and D or L forms follow the SMILES beside them. Peptide text beside a SMILES is read from it. [ ]: non-standard residue; d: D form. X1 = O=C([C@H](Cc1ccc(O[P+](O)(O)O)cc1)N[*:1])[*:2]; Thr(P(OH)3+) = C[C@@H](O[P+](O)(O)O)[C@H](N)C(=O)O

Assay: PubChem AID 977611
Conditions: PDB protein-ligand complexes, literature Kd

Question: With `CC(=O)N[C@H]1[C@@H](O[P+](O)(O)O[P+](O)(O)OC[C@H]2O[C@@H](n3ccc(=O)[nH]c3=O)[C@H](O)[C@@H]2O)O[C@H](CO)[C@@H](O)[C@@H]1O` as the compound, how does the Kd (protein: UDP-N-acetylglucosamine 1-carboxyvinyltransferase(C115D mutant), PDB entry 3v4t) read?
Answer: 77 µM (active)

Question: And the Kd (protein: UDP-N-acetylglucosamine 1-carboxyvinyltransferase, PDB entry 3upk)?
Answer: 50 µM (active)

Question: Which Kd (protein: UDP-3-O-[3-hydroxymyristoyl] N-acetylglucosamine deacetylase, PDB entry 4mdt) does the source give for `CCCCCCCCCCC[C@@H](O)CC(=O)O[C@@H]1[C@@H](N)[C@@H](O[P+](O)(O)O[P+](O)(O)OC[C@H]2O[C@@H](n3ccc(=O)[nH]c3=O)[C@H](O)[C@@H]2O)O[C@H](CO)[C@H]1O` here?
Answer: 10 µM (active)

Question: For `CC1=C(SC[C@H](NC(=O)CC[C@H](N)C(=O)O)[C@H](O)NCC(=O)O)C(=O)c2ccccc2C1=O`, which Kd (protein: protein yqjG, PDB entry 4g0k) is on record?
Answer: 4.3 µM (active)

Question: With `CCCCCCCCCCCCOS(O)(O)O` as the compound, how does the Kd (protein: Beta-lactoglobulin, PDB entry 4gny) read?
Answer: 52 µM (active)

Question: For H-MRYGQSPNM-OH, which Kd (protein: Protein HTP-2, PDB entry 4tzn) is on record?
Answer: 0.3 µM (active)

Question: Which Kd (protein: P56 LCK Tyrosine kinase, PDB entry 1lcj) does the source give for H-EPQYEEIPIYL-OH here?
Answer: 0.001 µM (active)

Question: For `CC[C@H](C)[C@H](NC(=O)[C@@H](NC(=O)[C@H](CC(C)C)NC(=O)[C@H](CCC(=O)O)NC(=O)[C@H](CCC(=O)O)NC(=O)[C@H](CCC(N)=O)NC(=O)[C@@H]1CCCN1C(=O)[C@H](CC(=O)O)NC(=O)[C@H](CO)NC(=O)CNC(=O)[C@H](Cc1ccc(O)cc1)NC(=O)[C@H](CC(C)C)NC(=O)[C@H](CCC(=O)O)NC(=O)[C@H](C)NC(=O)[C@H](CC(C)C)NC(=O)[C@@H](N)CCSC)[C@@H](C)CC)C(=O)O`, which Kd (protein: mouse Partitioning defective 3 homolog, PDZ 3 domain, PDB entry 2koh) is on record?
Answer: 6 µM (active)

Question: Which Kd (protein: Serine/threonine-protein kinase PLK1 PBD, PDB entry 4o6w) does the source give for `CC(=O)N1CCC[C@H]1C(=O)N[C@@H](CC(C)C)C(=O)N[C@@H](Cc1c[n+](C)cn1CCCCCCCCc1ccccc1)C(=O)N[C@@H](CO)C(=O)N[C@H](C(N)=O)[C@@H](C)O[P+](O)(O)O` (Ac-PL[X1]S[Thr(P(OH)3+)]-NH2) here?
Answer: 0.003 µM (active)

Question: Which Kd (protein: Integrin alpha 5-beta 1, PDB entry 4wk2) does the source give for `NCC(=O)N[C@@H](CCCN=C(N)N)C(=O)NCC(=O)N[C@@H](CC(=O)O)C(=O)N[C@@H](CO)C(=O)N1CCC[C@H]1C(=O)O` here?
Answer: 0.115 µM (active)

Question: With `CC[C@H](C)[C@H](NC(=O)[C@H](CCC(=O)O)NC(=O)[C@H](CC(C)C)NC(=O)[C@@H](NC(=O)[C@H](CC(=O)O)NC(=O)[C@@H]1CCCN1C(=O)[C@H](CC(=O)O)NC(=O)[C@@H](N)CC(N)=O)[C@@H](C)O[P+](O)(O)O)C(=O)N[C@@H](Cc1ccc(O)cc1)C(=O)N[C@@H](CO)C(=O)O` (H-NDPD[Thr(P(OH)3+)]LEIYS-OH) as the compound, how does the Kd (protein: Serine/threonine-protein kinase RAD53, PDB entry 2a0t) read?
Answer: 15 µM (active)

Question: Which Kd (protein: Thymidylate synthase, PDB entry 4knz) does the source give for `O=C1CCN([C@H]2C[C@H](O)[C@@H](CO[P+](O)(O)O)O2)C(=O)N1` here?
Answer: 8.5 µM (active)

Question: Which Kd (protein: THROMBIN, LIGHT CHAIN & THROMBIN, HEAVY CHAIN, PDB entry 4ch2) does the source give for `CC(C)C[C@H](NC(=O)[C@@H](N)CC(=O)O)C(=O)N[C@@H](Cc1ccc(O[P+](O)(O)O)cc1)C(=O)N[C@@H](CC(=O)O)C(=O)N[C@@H](Cc1ccc(O[P+](O)(O)O)cc1)C(=O)N[C@@H](Cc1ccc(O[P+](O)(O)O)cc1)C(=O)N1CCC[C@H]1C(=O)O` here?
Answer: 1.03 µM (active)

Question: Which Kd (protein: E3 ubiquitin-protein ligase CBL, PDB entry 3bun) does the source give for `CC[C@H](C)[C@H](NC(=O)[C@H](Cc1ccc(O[P+](O)(O)O)cc1)NC(=O)[C@H](CC(=O)O)NC(=O)[C@@H](N)CC(N)=O)C(=O)N[C@@H](CC(=O)O)C(=O)N[C@@H](CC(N)=O)C(=O)N1CCC[C@H]1C(=O)O` (H-ND[X1]IDNP-OH) here?
Answer: 0.61 µM (active)

Question: For `CC(C)C[C@H](N)C(=O)N[C@@H](Cc1ccc(O[P+](O)(O)O)cc1)C(=O)N[C@@H](CC(=O)O)C(=O)O`, which Kd (protein: THROMBIN, LIGHT CHAIN & THROMBIN, HEAVY CHAIN, PDB entry 4ch8) is on record?
Answer: 1.03 µM (active)

Question: With H-NELNNNAP-OH as the compound, how does the Kd (protein: SPRY DOMAIN-CONTAINING SOCS BOX PROTEIN 1, PDB entry 2jk9) read?
Answer: 0.15 µM (active)

Question: Which Kd (protein: Grb2 SH2 domain, pY-Clamp Shc1_pY239/240, PDB entry 4jmh) does the source give for `NC(=O)CC[C@H](NC(=O)[C@@H](N)Cc1cnc[nH]1)C(=O)N[C@@H](Cc1ccc(O[P+](O)(O)O)cc1)C(=O)N[C@@H](Cc1ccc(O[P+](O)(O)O)cc1)C(=O)N[C@@H](CC(N)=O)C(=O)N[C@@H](CC(=O)O)C(=O)N[C@@H](Cc1ccccc1)C(=O)N1CCC[C@H]1C(=O)O` (H-HQ[X1][X1]NDFP-OH) here?
Answer: 0.0021 µM (active)

Question: Which Kd (PDB entry 4lps) does the source give for `NC1NC(=O)c2ncn([C@@H]3O[C@H](CO[P+](O)(O)O[P+](O)(O)O)[C@@H](O)[C@H]3O)c2N1` (stereo not given in full) here?
Answer: 1.8 µM (active)

Question: What about the Kd (protein: Atlastin-1, PDB entry 4ido) of the same compound?
Answer: 11.6 µM (active)

Question: And the Kd (protein: Methylmalonyl-CoA mutase accessory protein, PDB entry 4jyc)?
Answer: 0.2 µM (active)

Question: And the Kd (protein: Ras-related protein Rab-8A with Guanine nucleotide exchange factor GRAB, PDB entry 4li0)?
Answer: 0.26 µM (active)

Question: What about the Kd (protein: Ras-related protein Rab-8A, PDB entry 4lhv) of the same compound?
Answer: 0.0001 µM (active)

Question: For `NC1NC(=O)c2ncn([C@@H]3O[C@H](CO[P+](O)(O)O[P+](O)(O)O[P+](O)(O)O)[C@@H](O)[C@H]3O)c2N1` (stereo not given in full), which Kd (protein: ADP-ribosylation factor 6, PDB entry 4kax) is on record?
Answer: 17 µM (active)

Question: With `NC1C=CN([C@@H]2O[C@H](CO[P+](O)(O)O[C@H]3[C@@H](O)[C@H](n4cnc5c4NC(N)NC5=O)O[C@@H]3CO[P+](O)(O)O[C@H]3[C@@H](O)[C@H](n4cnc5c4NC(N)NC5=O)O[C@@H]3CO[P+](O)(O)O[C@H]3[C@@H](O)[C@H](n4cnc5c4NC(N)NC5=O)O[C@@H]3CO[P+](O)(O)O)[C@@H](O[P+](O)(O)O)[C@H]2O)C(=O)N1` (stereo not given in full) as the compound, how does the Kd (protein: Heat resistant RNA dependent ATPase, PDB entry 4i67) read?
Answer: 0.45 µM (active)

Question: Which Kd (protein: DNA polymerase X from Thermus thermophilus HB8, PDB entry 3au6) does the source give for `NC1NC(=O)c2ncn([C@H]3CC[C@@H](CO[P+](O)(O)O[P+](O)(O)O[P+](O)(O)O)O3)c2N1` (stereo not given in full) here?
Answer: 0.012 µM (active)
